High-throughput results deposited in PubChem BioAssay by National Center for Advancing Translational Sciences (NCATS).
12-LOX inh = ALOX12 (human) lipoxygenase inhibition; AID 1671190; 580,000 compounds, 1.1% hits; Potency, µM (titrated, usually from 108 µM), inactives show at the highest dose activity change, negative = inhibition, most hits filed as inhibitors; purified 12hLO, xylenol orange hydroperoxide absorbance
Target sequence (P18054 whole entry, looked up): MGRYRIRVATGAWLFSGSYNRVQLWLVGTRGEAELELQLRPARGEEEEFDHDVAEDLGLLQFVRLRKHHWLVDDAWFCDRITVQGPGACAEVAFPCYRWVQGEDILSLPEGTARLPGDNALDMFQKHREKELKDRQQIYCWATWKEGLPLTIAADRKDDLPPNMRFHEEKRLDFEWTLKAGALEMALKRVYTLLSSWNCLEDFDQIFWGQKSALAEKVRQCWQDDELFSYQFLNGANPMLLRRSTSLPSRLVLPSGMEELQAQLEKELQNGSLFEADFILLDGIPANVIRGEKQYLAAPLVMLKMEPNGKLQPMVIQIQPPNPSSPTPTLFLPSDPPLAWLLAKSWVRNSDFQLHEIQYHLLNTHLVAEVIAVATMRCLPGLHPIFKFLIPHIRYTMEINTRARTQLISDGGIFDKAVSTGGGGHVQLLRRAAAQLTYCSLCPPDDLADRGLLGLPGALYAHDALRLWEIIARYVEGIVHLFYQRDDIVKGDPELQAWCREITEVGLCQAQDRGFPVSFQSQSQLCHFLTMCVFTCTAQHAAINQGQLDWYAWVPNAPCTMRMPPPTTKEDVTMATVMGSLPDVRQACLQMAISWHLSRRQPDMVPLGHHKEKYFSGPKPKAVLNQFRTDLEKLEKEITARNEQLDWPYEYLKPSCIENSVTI
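Purified human 12hLO at 150 nM in 25 mM Hepes, 0.01% Triton X-100, pH 7.0, preincubated 15 min at room temperature with compound. Reaction started with 40 uM arachidonic acid, 30 min at room temperature. Hydroperoxide measured by Fe-xylenol orange, 573/405 nm absorbance ratio.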
ELG1 repair inh = inhibitors of ELG1-dependent DNA repair in HEK293T cells | HEK293T ELG1-luciferase reporter, luminescence, 16 h; DNA damage induced by 5-fluorouridine | Potency, µM (highest dose often 46.1 µM), without a hit: at the top dose activity change, negative = inhibition, usual class: inhibitors | 330,000 compounds, 2.3% hits | AID 504467; note: nearly all actives have a fitted effect of over 55% in size
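In this reporter screen, reduction of luminescence relative to DMSO vehicle indicated activity. Compounds and 5-fluorouridine were added together to 2,000 cells per well, incubated for 16 hr at 37 °C, then developed with ONE-Glo.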
RORgamma inh = blocks mouse ROR gamma transcriptional activity | P51450 | 310,000 compounds, 5.4% hits | AID 2551 | Potency, µM (doses to about 53.6 µM), for inactives: at the top dose activity change, negative = inhibition, usual class: inhibitors | Drosophila S2 Gal4-RORgamma UAS-luciferase reporter, 20 h; note: nearly all actives have a fitted effect of over 60% in size
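Stably transfected Drosophila Schneider cells are the test system, with ROR gamma fused to Gal4 and luciferase under UAS control; luminescence is read after 20 hr of 700 uM copper sulfate induction at ambient temperature.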
DT40 TDP1 CPT = growth inhibition of DT40 Tdp1-/-;hTDP1 cells with camptothecin (screen for TDP1 inhibitors) | chicken DT40 Tdp1-/-;hTDP1 cells + 20 nM CPT, ATP luminescence, 48 h | Potency, µM (series often up to 46.2 µM), without a hit: at the highest dose activity change, negative = growth inhibition, most hits filed as inhibitors | 420,000 compounds, 12% hits; note: nearly all actives have a fitted effect of over 55% in size
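Chicken DT40 Tdp1-/- cells stably complemented with human TDP1 were seeded at 400 cells/well in medium containing 20 nM camptothecin, exposed to pin-transferred compounds, and grown at 37 °C for at least 48 hr. Viability was read as ATP luminescence.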
VP16 counter = inhibits Gal4-VP16 luciferase reporter, ROR gamma counter-screen; Drosophila S2 Gal4-VP16 UAS-luciferase, luminescence, 20 h; Potency, µM (top dose mostly 53.6 µM), inactives show at the top dose activity, negative = inhibition, hits mostly inhibitors; 310,000 compounds, 3.5% hits; AID 2546;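 note: Gal4-VP16 expression switched on by copper sulfate through the metallothionein promoter; nearly all actives have a fitted effect of over 50% in size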
TDP1 cell noCPT = qHTS for Inhibitors of human tyrosyl-DNA phosphodiesterase 1 (TDP1): qHTS in cells in absence of CPT; Potency, µM (doses to about 46.2 µM), for inactives: at the top dose activity change, negative = growth inhibition, most hits filed as inhibitors; DT40 Tdp1-/- hTDP1 cells, no CPT, ATP luminescence, 48 h; 420,000 compounds, 15% hits; note: nearly all actives have a fitted effect of over 55% in size
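Chicken DT40 Tdp1-/- cells complemented with human TDP1, screened without camptothecin (DMSO vehicle only), 400 cells/well. Compounds pin-transferred, cells incubated at 37 °C for at least 48 hr. Growth read as ATP-dependent luminescence (CellTiter-Glo, 30 min at RT).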
* marks the source's active call; other numbers are inactive results; ? = inconclusive; . = not tested or not shown; [ ] = another dose, or the depositor's remark. A selection: hits, their analogues and other compounds. The true share with any hit is near 15%. Calls come from the whole dose curve; as a rule, active = well fitted curve in the direction sought with a large enough effect; inconclusive = small, poorly fitted or top-dose-only effect, or another doubt; inactive = no such curve, though single readings can be large; an effect the other way counts as inactive or inconclusive. % is set by controls: 0 for no effect and ±100 for the full control effect; potency is the fitted concentration of half-maximal effect.

SMILES	12-LOX inh	ELG1 repair inh	RORgamma inh	DT40 TDP1 CPT	VP16 counter	TDP1 cell noCPT
Cc1ccc(-n2c(=O)c3oc4ccccc4c3n(CC(=O)Nc3ccccc3)c2=O)cc1C	-14%	.	.	-16%	.	-4%
COc1ccc2cc(C(=O)NCc3ccc4c(c3)CCN4C(=O)c3ccc(C)cc3)[nH]c2c1	?	.	.	13µM*	.	?
N=c1n(CC(=O)c2ccc(Br)s2)c2ccccc2n1Cc1ccccc1	?	?	10µM*	5.2µM*	14µM*	4.6µM*
N#CC1=C(N)SC(N)=C(C#N)C1c1cccc(O)c1	32µM*	13%	7%	23µM*	-14%	?
CC(C)c1ccc(NC(=O)C(Cc2ccccc2)n2cccc2)cc1 (stereo not given)	0%	.	.	21µM*	.	16µM*
CC(=O)N1CCN(C(=S)c2ccc(N(C)C)cc2)CC1	?	-14%	-18%	-14%	9%	-1%
CCCNC(=O)N[C@@H]1C[C@H](Cn2cc(-c3cccnc3)nn2)[C@@H](O)[C@H]1O	14µM*	.	.	.	.	.
Cc1cc2oc(C(=O)N(Cc3ccc(F)cc3)C3CCS(=O)(=O)C3)cc(=O)c2cc1C (stereo not given)	6%	.	.	.	.	.
COc1ccc(-c2cc(N3CCCC(NC(=O)c4ccc(Br)o4)C3)n[nH]2)cc1 (stereo not given)	32%	.	.	.	.	.
COc1ccc(-n2ccnc2CN2CCCC(CO)(Cc3cccc(OC)c3)C2)cc1 (stereo not given)	-14%	-21%	11µM*	?	-9%	26µM*
O=S(=O)(c1ccc(F)cc1)c1snnc1-c1ccccc1	9%	-13%	?	4.1µM*	?	2.9µM*
NS(=O)(=O)c1ccc(NC(=O)c2cc(-c3cc(Cl)ccc3O)n[nH]2)cc1	8%	5.2µM*	3%	-7%	-19%	?
c1ccc(-n2cnnc2SCc2cn3ccsc3n2)cc1	3%	10%	-1%	-10%	-4%	-18%
O=C(c1ccccc1)C(CCc1ccccn1)CCc1ccccn1	-6%	.	.	?	.	16µM*
CCOc1ccccc1CNC(=O)CCn1ccc2cc(S(=O)(=O)N3CCCCC3)ccc21	-24%	1%	20%	16µM*	-14%	29µM*
COc1ccc2cnn(CC(=O)NC3CCCc4c3[nH]c3ccccc43)c(=O)c2c1OC (stereo not given)	40µM*	.	.	.	.	.
O=C1C=CC(=O)N1c1cccc(-c2ccccc2)c1	?	10%	0%	0.65µM*	-27%	0.73µM*
Cc1cc2oc(=O)cc(CN3CCN(C)CC3)c2cc1C	1%	.	.	.	.	.
Cc1cc(C(=O)CN2CCC(C)CC2)c(C)n1-c1ccc(F)cc1	-12%	?	10µM*	?	?	6%
COc1ccc(C(=O)Nn2c(C)nc3ccccc3c2=O)cc1	-97%	-5%	15%	-4%	2%	-22%
Cc1cccc2cc(CN(Cc3nnnn3C3CCCCC3)C3CCCC3)c3nnnn3c12	0%	?	?	21µM*	4%	?
CCOC(=O)c1c(C)[nH]c(C)c1S(=O)(=O)N1CCCC(C(=O)Nc2cccc(C)n2)C1 (stereo not given)	-21%	.	.	-25%	.	-6%
Cc1[nH]nc(N2CCCCCC2)c1[N+](=O)[O-]	0%	0%	-4%	-5%	7%	-11%
CCCCC(=O)N(C)c1c(CC)nc2c(OCCC)cccn12	-4%	.	.	-29%	.	-23%
COc1cc2nc(Nc3ccc(C)c(Cl)c3)nc(N)c2cc1OC	20µM*	?	-76%	?	?	?
SMILES	12-LOX inh	ELG1 repair inh	RORgamma inh	DT40 TDP1 CPT	VP16 counter	TDP1 cell noCPT
Cc1c(CC(=O)NCCc2ccccc2F)c(=O)oc2cc(O)ccc12	-1%	.	.	.	.	.
CC1CCCN(Cc2nc3c(Br)cc(Br)cc3c(=O)[nH]2)C1 (stereo not given)	-2%	.	.	.	.	.
Cc1c(N=Cc2c(O)n(Cc3ccco3)c(=O)c3ccccc23)c(=O)n(-c2ccccc2)n1C	9%	23µM*	?	21µM*	0%	?
COc1cccc(/C=C/C(=O)C23CC4CC(CC(C4)C2)C3)c1OC	6%	.	.	.	.	.
COc1ccc(CCNC(=O)Cc2c(C)c3ccc(OC)c(OC)c3oc2=O)cc1	-10%	.	.	.	.	.
Oc1ccc(N=Nc2c(O)ccc3ccccc23)cc1	?	20%	?	18µM*	13µM*	?
CC1(C(=O)NS(=O)(=O)c2cccc(F)c2)CCN1C(=O)Cc1ccc(-c2ccccc2)cc1 (stereo not given)	0%	.	.	1%	.	14%
Cc1cccc(OCC(=O)Nc2cccc(C(=O)OCc3cc(=O)n4nc(C(C)C)sc4n3)c2)c1	-27%	.	.	?	.	12µM*
CCCN1CCC(=O)N([C@H](CSc2ccc(C)cc2)CC(C)C)CC1	2%	?	0%	21µM*	-12%	16µM*
COc1cccc(CNC(=O)C(C)n2ccc3cc(S(=O)(=O)N4CCCCCC4)ccc32)c1 (stereo not given)	-4%	-18%	-22%	5.2µM*	8%	15µM*
Cc1ccc(S(=O)(=O)/N=C(/NC(=S)Nc2cccc(C)c2)c2ccccc2)cc1	0%	25%	?	?	13µM*	?
Cc1ccc(NS(=O)(=O)c2ccc(CCC(=O)O)cc2)cc1S(=O)(=O)N1CCCCC1	3%	.	.	.	.	.
Cc1ccc(-c2nnc(SCC(=O)NC3CCCC3)nc2-c2ccc(C)cc2)cc1	-18%	.	.	18µM*	.	13µM*
CCC(C)Cn1cnc2c(Sc3c([N+](=O)[O-])ncn3C)nc(N)nc21 (stereo not given)	-18%	.	.	16µM*	.	23µM*
CCCCC(=O)Nc1ccc(Cl)c2ncccc12	-39%	.	.	.	.	.
COc1cc(OC)cc(C(=O)Nc2cccc(C(C)=O)c2)c1	-29%	17%	?	-10%	7%	-15%
